Unmarked numbers belong to inactive results.

The source of these data is the supplement of paper PMC7156485.
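Also: TDF is a line of transformed human dermal fibroblasts of mesenchymal origin.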

The experiment deals with TDF. As to the kind of experiment: H1.0 immunofluorescence intensity relative to DMSO (% of DMSO); higher = stronger H1.0 induction, active = 120 or more. As to conditions: concentration: 10 µM; 24 h. In short, it runs like this: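 H1.0 nuclear intensity or cell number is stated as percent of the plate control, based on the median of replicates, and HCC1569 values were smoothed for positional effects. These came from HCC1569 and TDF cells treated with compounds at 10 µM for 24 h at 37 °C in triplicate, then fixed in 3.7% formaldehyde and stained with a rabbit anti-H1.0 antibody, an AlexaFluor 647 secondary and DAPI.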
As to `CC1OC(n2cc(F)c(=O)[nH]c2=O)C(O)C1O` (stereo not given) [Doxifluridine], the H1.0 immunofluorescence intensity is 98.3.

Take `CC1=NN(c2ccccc2)C(=O)C1`: the H1.0 immunofluorescence intensity was 93.5.

With `CCCCCCCCOC(=O)C=Cc1ccc(O)c(O)c1` [n-Octyl caffeate], the H1.0 immunofluorescence intensity is 93.6.

Turning to `Cl.O=C(OCCN1CCOCC1)C1(c2ccccc2)CCCCC1`, the H1.0 immunofluorescence intensity is 90.5.

Regarding `CON(C)C(=O)[C@H](O)[C@H](Cc1ccccc1)NC(=O)c1cc2cc(Cl)ccc2[nH]1`, the H1.0 immunofluorescence intensity is 88.1.

For the compound `O=C(C=Cc1ccc(O)c(O)c1)c1ccc(OC2OC(CO)C(O)C(O)C2O)c(O)c1O` (stereo not given) [Marein], the H1.0 immunofluorescence intensity was 92.

Regarding `CCCCC(C)(C)C(O)C=CC1C(O)CC(=O)C1CC=CCCCC(=O)O` (stereo not given) [16,16-Dimethyl-prostaglandin E2], the H1.0 immunofluorescence intensity was 94.7.

For `CC(=O)Oc1ccccc1C(=O)Nc1ncc([N+](=O)[O-])s1` [2-{[(5-nitro-1,3-thiazol-2-yl)amino]carbonyl}phenyl acetate], the H1.0 immunofluorescence intensity is 98.5.

`CN1CCCCC1CCN1c2ccccc2Sc2ccc(S(C)=O)cc21.O=S(=O)(O)c1ccccc1` (stereo not given) [Mesoridazine besylate]: the H1.0 immunofluorescence intensity was 92.4.

With `CN(C)[C@@H](CCOc1cccc2ccccc12)c1ccccc1.Cl`, the H1.0 immunofluorescence intensity is 104.

Regarding `NC(CCC(=O)NC(CS)C(=O)NCC(=O)O)C(=O)O` (stereo not given) [Glutathione], the H1.0 immunofluorescence intensity was 91.

Turning to `O=c1cc(-c2ccccc2)oc2cc(O)c(O)c(O)c12` [Baicalein], the H1.0 immunofluorescence intensity is 93.3.

For `CC1COc2c(C3(N)CC3)c(F)cc3c(=O)c(C(=O)O)cn1c23` (stereo not given) [Pazufloxacin], the H1.0 immunofluorescence intensity was 94.1.

For `COc1cc(NS(=O)(=O)c2ccc(N)cc2)nc(OC)n1` [Sulfadimethoxine], the H1.0 immunofluorescence intensity was 96.7.

As for `CCCn1c(=O)c2[nH]c(-c3ccc(OCC(=O)Nc4ccc(C#N)cc4)cc3)nc2n(CCC)c1=O`, the H1.0 immunofluorescence intensity was 96.6.

With `O=C(O)Cc1c[nH]c2ccccc12` [Indole-3-acetic acid], the H1.0 immunofluorescence intensity is 94.5.

For the compound `CCC(=O)Nc1ccc2ncnc(Nc3cccc(Br)c3)c2c1`, the H1.0 immunofluorescence intensity is 93.1.

As for `Cc1cccc(Nc2ccccc2C(=O)O)c1C` [Mefenamic acid], the H1.0 immunofluorescence intensity is 104.

Regarding `COC1=C(OC)C(=O)C(CCCCCCCCCCO)=C(C)C1=O` [Idebenone], the H1.0 immunofluorescence intensity is 101.

On to `Cl.Cl.NCCSSCCN` [Cystamine dihydrochloride], for which the H1.0 immunofluorescence intensity is 93.4.

Turning to `CCCCCCCCCCCC=CCCCCCC(=O)O` [7(E)-Nonadecenoic acid], the H1.0 immunofluorescence intensity was 96.9.

Consider `CC1CC2C(C(O)CC3(C)C2CCC3(O)C(=O)CO)C2(C)C=CC(=O)C=C12` (stereo not given) [Methylprednisolone], for which the H1.0 immunofluorescence intensity is 88.6.

`COc1cc2nc(N3CCN(C(=O)C4CCCO4)CC3)nc(N)c2cc1OC` (stereo not given) [Terazosin]: the H1.0 immunofluorescence intensity is 93.9.

On to `O=C(Nc1nc2ccc(NC(=O)C34CC5CC(CC(C5)C3)C4)cc2s1)c1ccccc1`, for which the H1.0 immunofluorescence intensity was 170 (active).

As for `CCOC(=O)C(CCc1ccccc1)NC(C)C(=O)N1CCCC1C(=O)O` (stereo not given) [Enalapril], the H1.0 immunofluorescence intensity was 98.8.

Turning to `O=C(O)c1cc(=O)c2ccccc2[nH]1` [Kynurenic acid], the H1.0 immunofluorescence intensity was 91.3.

For the compound `O=C(CCN1CCN(C(=O)OCc2cc(Cl)cc(Cl)c2)CC1)c1ccc2[nH]c(=O)oc2c1`, the H1.0 immunofluorescence intensity was 87.1.

For the compound `CC(C)NNC(=O)c1ccncc1.O=P(O)(O)O` [Iproniazid phosphate], the H1.0 immunofluorescence intensity was 93.8.

Turning to `Cn1c(=O)[nH]c2ncn(C)c2c1=O` [1,7-Dimethylxanthine], the H1.0 immunofluorescence intensity is 88.

With `Nc1ccccc1NC(=O)CCCCCCC(=O)Nc1ccccc1` [N~1~-(2-aminophenyl)-N~8~-phenyloctanediamide], the H1.0 immunofluorescence intensity was 92.6.

With `CN1CCCC1CCOC(C)(c1ccccc1)c1ccc(Cl)cc1` (stereo not given) [Clemastine], the H1.0 immunofluorescence intensity was 102.

Turning to `C#CC1(O)CCC2C3C(C)CC4=C(CCC(=O)C4)C3CCC21C` (stereo not given) [Tibolone], the H1.0 immunofluorescence intensity is 102.

For `CCn1c(=O)[nH]c2cc(Cl)c(Cl)cc21`, the H1.0 immunofluorescence intensity is 99.5.

Turning to `CC1(C)CC(NC(=O)C(=O)Nc2ccc(Cl)cc2)CC(C)(C)N1`, the H1.0 immunofluorescence intensity was 91.

Consider `COC1=C(OC)C(=O)c2ccccc2C1=O` [2,3-Dimethoxy-1,4-naphthoquinone], for which the H1.0 immunofluorescence intensity was 114.
